Measured values reported in paper PMC7862700, “An all-to-all approach to the identification of sequence-specific readers for epigenetic DNA modifications on cytosine”.

Experiments:
Assay in all cases: DAPPL (digital affinity profiling via proximity ligation, sequencing); 10 mM Tris-HCl pH 7.5, 50 mM NaCl, 1 mM DTT, 4% glycerol, room temperature, 30 min; GST-TFs on glutathione beads, 16-mer random dsDNA library, 0.1% formaldehyde crosslink after washing; high values mean tight binding
Settings in all cases: protein: recombinant; tags: N-terminal GST; dsDNA, one strand shown
ELK1 = molecular target: T1, ELK1 (Homo sapiens, UniProt P19419 1-428)
T1 sequence: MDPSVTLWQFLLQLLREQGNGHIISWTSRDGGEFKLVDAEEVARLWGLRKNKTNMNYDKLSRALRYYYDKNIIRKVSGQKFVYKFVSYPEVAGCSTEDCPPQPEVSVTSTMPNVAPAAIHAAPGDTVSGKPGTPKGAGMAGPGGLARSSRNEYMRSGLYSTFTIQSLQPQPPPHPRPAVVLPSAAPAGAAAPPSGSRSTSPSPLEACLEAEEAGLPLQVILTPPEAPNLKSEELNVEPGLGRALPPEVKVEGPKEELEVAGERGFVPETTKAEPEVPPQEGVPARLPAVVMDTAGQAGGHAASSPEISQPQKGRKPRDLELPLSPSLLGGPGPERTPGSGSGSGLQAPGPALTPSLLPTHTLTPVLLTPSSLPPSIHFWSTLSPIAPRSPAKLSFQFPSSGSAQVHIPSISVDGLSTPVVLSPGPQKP
Method in brief: (§1)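 Pools were built from human transcription factors expressed in yeast as GST fusions, captured on glutathione beads and DNA-barcoded, along with a tag-only sample. Incubation with 200 nmole of a 16-mer random double-stranded DNA library lasted 30 min at room temperature in Tris/NaCl/DTT/glycerol buffer, and was followed by washing, 0.1% formaldehyde crosslinking, proximity ligation, PCR amplification and Illumina NextSeq500 sequencing. Binding signal is the quotient of each hexamer's read frequency for a factor and its frequency for the tag-only sample.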

ERG = molecular target: T2, ERG (Homo sapiens, UniProt P11308 1-479)
T2 sequence: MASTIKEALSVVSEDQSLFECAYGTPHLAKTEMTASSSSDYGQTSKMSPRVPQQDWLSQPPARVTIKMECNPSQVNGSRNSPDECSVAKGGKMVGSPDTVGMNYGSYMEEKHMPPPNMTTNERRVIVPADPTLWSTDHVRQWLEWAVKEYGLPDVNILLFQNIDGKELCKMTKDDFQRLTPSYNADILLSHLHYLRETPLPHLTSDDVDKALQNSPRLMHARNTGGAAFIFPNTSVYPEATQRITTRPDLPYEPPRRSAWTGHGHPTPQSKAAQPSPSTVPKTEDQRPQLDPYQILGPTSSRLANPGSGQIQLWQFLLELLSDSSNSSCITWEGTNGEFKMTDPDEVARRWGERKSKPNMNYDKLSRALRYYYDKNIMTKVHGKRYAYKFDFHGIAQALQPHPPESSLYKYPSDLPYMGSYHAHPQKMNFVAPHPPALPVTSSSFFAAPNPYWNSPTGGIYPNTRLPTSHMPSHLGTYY
Method in brief: as §1

EHF = molecular target: T3, EHF (Homo sapiens, UniProt Q9NZC4 1-300)
T3 sequence: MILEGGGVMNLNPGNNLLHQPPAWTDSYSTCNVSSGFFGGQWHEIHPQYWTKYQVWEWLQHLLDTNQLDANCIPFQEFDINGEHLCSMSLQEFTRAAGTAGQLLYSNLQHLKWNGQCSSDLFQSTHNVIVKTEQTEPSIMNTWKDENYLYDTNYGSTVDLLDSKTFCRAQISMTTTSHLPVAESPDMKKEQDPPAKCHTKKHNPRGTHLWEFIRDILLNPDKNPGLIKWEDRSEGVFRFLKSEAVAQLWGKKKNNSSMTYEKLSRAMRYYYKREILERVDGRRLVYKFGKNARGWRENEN
Method in brief: as §1

SPIB = SPIB (Homo sapiens, UniProt Q01892 1-262)
Method in brief: as §1

FEV = molecular target: T4, FEV (Homo sapiens, UniProt Q99581 1-238)
T4 sequence: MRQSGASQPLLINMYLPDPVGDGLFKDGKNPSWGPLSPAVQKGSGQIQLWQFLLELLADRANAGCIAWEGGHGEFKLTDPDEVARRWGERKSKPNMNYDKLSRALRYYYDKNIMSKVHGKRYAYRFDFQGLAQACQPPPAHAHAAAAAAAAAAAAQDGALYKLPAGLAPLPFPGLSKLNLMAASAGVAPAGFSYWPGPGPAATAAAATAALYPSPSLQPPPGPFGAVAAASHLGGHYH
Method in brief: as §1

ELF4 = ELF4 (Homo sapiens, UniProt Q99607 1-663)
Method in brief: as §1

ELK4 = molecular target: T5, ELK4 (Homo sapiens, UniProt P28324-2 1-405)
T5 sequence: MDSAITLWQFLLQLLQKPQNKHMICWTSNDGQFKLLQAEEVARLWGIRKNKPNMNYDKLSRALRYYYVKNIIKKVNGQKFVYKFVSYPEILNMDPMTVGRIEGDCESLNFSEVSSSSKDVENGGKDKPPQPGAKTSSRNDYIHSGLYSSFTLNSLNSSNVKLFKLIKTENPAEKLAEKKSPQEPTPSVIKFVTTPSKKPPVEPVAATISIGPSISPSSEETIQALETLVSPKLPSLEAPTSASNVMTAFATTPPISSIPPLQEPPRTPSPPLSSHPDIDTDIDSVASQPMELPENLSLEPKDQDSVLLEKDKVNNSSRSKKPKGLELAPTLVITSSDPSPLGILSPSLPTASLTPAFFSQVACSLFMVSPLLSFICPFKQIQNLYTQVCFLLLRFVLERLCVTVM
Method in brief: as §1

ETV2 = molecular target: T6, ETV2 (Homo sapiens, UniProt O00321 1-342)
T6 sequence: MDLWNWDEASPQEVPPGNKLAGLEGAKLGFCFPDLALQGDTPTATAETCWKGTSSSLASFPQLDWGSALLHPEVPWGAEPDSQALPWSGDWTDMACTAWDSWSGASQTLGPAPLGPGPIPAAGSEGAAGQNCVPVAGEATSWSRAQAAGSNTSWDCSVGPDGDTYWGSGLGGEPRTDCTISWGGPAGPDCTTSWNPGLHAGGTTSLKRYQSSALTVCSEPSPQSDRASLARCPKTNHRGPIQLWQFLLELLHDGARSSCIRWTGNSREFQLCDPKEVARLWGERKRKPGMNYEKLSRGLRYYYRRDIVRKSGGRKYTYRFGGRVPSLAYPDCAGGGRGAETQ
Method in brief: as §1

ETV1 = ETV1 (Homo sapiens, UniProt P50549 1-477)
Method in brief: as §1

ERF = molecular target: T7, ERF (Homo sapiens, UniProt P50548 1-548)
T7 sequence: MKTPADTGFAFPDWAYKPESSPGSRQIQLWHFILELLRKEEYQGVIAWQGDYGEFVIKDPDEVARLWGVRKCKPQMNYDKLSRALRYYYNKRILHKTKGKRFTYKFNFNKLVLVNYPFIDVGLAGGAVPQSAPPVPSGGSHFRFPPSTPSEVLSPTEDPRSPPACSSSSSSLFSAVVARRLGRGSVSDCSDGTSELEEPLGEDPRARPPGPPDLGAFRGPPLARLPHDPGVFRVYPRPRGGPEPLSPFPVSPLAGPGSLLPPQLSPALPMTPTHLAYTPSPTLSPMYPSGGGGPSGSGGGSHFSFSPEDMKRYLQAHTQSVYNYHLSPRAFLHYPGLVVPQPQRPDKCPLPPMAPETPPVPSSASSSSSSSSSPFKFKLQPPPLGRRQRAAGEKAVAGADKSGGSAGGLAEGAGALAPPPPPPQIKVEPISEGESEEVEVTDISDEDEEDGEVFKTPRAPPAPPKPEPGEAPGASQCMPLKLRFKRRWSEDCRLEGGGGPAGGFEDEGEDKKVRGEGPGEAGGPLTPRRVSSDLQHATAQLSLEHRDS
Method in brief: as §1

ETV3L = molecular target: T8, ETV3L (Homo sapiens, UniProt Q6ZN32 1-361)
T8 sequence: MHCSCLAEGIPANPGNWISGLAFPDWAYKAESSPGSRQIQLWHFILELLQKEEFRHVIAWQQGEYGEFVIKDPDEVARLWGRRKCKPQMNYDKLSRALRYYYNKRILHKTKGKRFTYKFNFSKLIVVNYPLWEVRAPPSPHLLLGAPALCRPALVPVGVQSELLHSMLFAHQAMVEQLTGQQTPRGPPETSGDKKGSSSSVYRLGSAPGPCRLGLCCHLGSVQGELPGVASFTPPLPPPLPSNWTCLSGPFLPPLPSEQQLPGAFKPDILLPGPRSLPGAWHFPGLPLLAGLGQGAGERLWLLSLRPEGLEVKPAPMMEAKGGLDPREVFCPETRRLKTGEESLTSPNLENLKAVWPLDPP
Method in brief: as §1

ETS2 = molecular target: T9, ETS2 (Homo sapiens, UniProt P15036 1-469)
T9 sequence: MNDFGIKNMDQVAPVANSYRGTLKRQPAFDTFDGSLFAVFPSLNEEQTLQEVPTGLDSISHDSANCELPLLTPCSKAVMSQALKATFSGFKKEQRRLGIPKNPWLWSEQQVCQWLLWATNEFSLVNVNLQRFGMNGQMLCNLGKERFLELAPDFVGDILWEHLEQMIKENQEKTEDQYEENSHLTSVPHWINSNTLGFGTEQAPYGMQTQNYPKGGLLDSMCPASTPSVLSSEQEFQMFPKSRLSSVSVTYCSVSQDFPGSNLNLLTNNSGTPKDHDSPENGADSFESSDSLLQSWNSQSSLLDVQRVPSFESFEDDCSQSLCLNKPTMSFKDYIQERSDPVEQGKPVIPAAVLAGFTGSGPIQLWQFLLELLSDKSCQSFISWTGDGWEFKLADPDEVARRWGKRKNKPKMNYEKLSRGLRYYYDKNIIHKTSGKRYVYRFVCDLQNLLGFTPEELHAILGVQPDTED
Method in brief: as §1

SPDEF = molecular target: T10, SPDEF (Homo sapiens, UniProt O95238 1-335)
T10 sequence: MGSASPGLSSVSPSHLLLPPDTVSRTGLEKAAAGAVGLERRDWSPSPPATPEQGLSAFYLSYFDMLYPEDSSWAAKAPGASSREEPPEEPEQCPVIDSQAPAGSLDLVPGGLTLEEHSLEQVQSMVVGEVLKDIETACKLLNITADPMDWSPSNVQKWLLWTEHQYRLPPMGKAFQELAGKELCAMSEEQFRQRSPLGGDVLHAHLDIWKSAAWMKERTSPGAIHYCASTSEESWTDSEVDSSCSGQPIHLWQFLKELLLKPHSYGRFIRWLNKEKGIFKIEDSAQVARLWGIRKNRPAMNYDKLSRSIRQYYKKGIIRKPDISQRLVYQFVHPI
Method in brief: as §1

ETV7 = molecular target: T11, ETV7 (Homo sapiens, UniProt Q9Y603 1-341)
T11 sequence: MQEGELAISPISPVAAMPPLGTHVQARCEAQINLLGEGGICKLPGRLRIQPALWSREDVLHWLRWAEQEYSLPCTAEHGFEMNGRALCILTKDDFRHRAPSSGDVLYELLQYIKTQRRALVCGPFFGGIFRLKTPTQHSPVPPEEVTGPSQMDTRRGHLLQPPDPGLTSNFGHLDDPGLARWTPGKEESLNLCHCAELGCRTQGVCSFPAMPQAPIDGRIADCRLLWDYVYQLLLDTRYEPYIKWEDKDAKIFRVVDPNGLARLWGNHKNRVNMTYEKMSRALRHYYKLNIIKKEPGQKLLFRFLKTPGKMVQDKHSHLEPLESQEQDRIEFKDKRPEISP
Method in brief: as §1

ETV3 = molecular target: T12, ETV3 (Homo sapiens, UniProt P41162-2 1-143)
T12 sequence: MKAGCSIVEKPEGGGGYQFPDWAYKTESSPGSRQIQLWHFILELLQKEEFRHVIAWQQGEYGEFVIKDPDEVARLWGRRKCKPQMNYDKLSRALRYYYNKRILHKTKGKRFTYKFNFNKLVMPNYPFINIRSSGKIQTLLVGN
Method in brief: as §1

ETV1, sequence (P50549 whole entry): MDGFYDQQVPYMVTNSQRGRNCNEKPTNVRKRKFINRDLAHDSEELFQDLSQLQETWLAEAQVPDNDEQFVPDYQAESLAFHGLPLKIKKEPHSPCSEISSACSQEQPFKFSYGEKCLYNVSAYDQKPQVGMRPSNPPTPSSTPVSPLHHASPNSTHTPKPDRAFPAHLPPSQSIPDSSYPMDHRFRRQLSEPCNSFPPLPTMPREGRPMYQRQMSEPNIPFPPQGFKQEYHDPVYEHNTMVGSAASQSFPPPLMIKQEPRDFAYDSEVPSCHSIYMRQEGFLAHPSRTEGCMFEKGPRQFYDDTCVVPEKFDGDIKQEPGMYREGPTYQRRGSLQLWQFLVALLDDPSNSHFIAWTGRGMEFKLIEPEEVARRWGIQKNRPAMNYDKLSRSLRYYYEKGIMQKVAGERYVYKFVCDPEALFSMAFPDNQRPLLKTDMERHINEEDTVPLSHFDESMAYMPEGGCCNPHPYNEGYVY
SPIB, sequence (Q01892 whole entry): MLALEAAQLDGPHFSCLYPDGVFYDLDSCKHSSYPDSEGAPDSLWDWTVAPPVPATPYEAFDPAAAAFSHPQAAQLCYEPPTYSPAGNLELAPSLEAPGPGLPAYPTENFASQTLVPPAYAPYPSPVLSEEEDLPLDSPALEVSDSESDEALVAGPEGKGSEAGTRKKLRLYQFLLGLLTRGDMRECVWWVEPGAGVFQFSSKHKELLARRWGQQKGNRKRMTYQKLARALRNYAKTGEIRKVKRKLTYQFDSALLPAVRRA
ELF4, sequence (Q99607 whole entry): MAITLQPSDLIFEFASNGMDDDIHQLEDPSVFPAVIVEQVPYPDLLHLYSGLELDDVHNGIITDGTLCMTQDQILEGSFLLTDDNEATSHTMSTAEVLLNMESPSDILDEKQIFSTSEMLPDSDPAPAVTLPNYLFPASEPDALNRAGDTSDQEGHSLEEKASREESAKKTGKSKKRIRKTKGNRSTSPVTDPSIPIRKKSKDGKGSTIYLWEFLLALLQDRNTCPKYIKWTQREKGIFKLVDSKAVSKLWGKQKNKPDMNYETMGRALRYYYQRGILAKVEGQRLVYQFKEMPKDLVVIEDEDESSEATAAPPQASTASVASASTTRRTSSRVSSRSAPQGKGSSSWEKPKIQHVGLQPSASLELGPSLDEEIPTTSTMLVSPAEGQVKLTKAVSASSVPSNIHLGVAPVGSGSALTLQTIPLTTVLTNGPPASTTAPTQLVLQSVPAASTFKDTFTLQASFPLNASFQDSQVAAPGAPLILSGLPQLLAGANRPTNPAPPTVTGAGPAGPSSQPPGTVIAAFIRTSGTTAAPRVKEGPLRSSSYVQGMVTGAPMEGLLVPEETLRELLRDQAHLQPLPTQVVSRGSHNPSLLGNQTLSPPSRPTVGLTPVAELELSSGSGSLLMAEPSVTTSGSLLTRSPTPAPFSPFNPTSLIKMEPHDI

Sequence: ACACCG
- binding signal (ELK1): 1.05 fold enrichment (6-mer frequency, TF over GST control)
- binding signal (ERG): 1.13 fold enrichment (6-mer frequency, TF over GST control)
- binding signal (EHF): 1.03 fold enrichment (6-mer frequency, TF over GST control)
- binding signal (SPIB): 1.06 fold enrichment (6-mer frequency, TF over GST control)
- binding signal (FEV): 1.26 fold enrichment (6-mer frequency, TF over GST control)
- binding signal (ELF4): 1.11 fold enrichment (6-mer frequency, TF over GST control)
- binding signal (ELK4): 1.03 fold enrichment (6-mer frequency, TF over GST control)
- binding signal (ETV2): 1.03 fold enrichment (6-mer frequency, TF over GST control)
- binding signal (ETV1): 1.09 fold enrichment (6-mer frequency, TF over GST control)
- binding signal (ERF): 1 fold enrichment (6-mer frequency, TF over GST control)
- binding signal (ETV3L): 1.04 fold enrichment (6-mer frequency, TF over GST control)
- binding signal (ETS2): 1.07 fold enrichment (6-mer frequency, TF over GST control)
- binding signal (SPDEF): 1.09 fold enrichment (6-mer frequency, TF over GST control)
- binding signal (ETV7): 1.01 fold enrichment (6-mer frequency, TF over GST control)
- binding signal (ETV3): 1.03 fold enrichment (6-mer frequency, TF over GST control)
